Compound activity deposited in PubChem by National Center for Advancing Translational Sciences (NCATS).
This is a sample that favours compounds with a hit; in the whole collection about 8% have one here.
HT1080 IDH1KD tx: HT-1080 IDH1 knockdown cell toxicity (counter line) | HT-1080 IDH1 knockdown viability, ATP luminescence, 48 h | Potency, µM (series often up to 46.1 µM), usual class: cytotoxic | actives 2% (n = 360,000) | AID 686971
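CellTiter-Glo luminescence after 48 h compound exposure at 37 degrees C of IDH1-knockdown HT-1080 cells in 5% FBS RPMI. %Activity scaled between DMSO wells and cell-free media wells, with curves fitted and assigned curve classes.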
SW480 rerep: induces DNA re-replication in SW480 colon adenocarcinoma cells. SW480 DNA re-replication, Hoechst DNA content imaging, 48 h. actives 1.8% (n = 340,000). Potency, µM (doses to about 46.1 µM), usual class: activators; further: nearly all actives have a fitted effect of over 55% in size
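250 cells/well; 23 nL cpd via pin tool; 48 hr, 37 C, 5% CO2; Hoechst 40 min; imager read of total nuclear intensity, ex 405/em 500-530 nm.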
MCF10A rereplic: DNA re-replication induction in MCF 10a cells. Potency, µM (highest dose often 46.1 µM), most hits filed as activators. MCF 10A DNA re-replication, Hoechst nuclear intensity, 48 h. actives 2.9% (n = 350,000); further: nearly all actives have a fitted effect of over 50% in size
KB-3-1 tox: KB-3-1 parental cell cytotoxicity | actives 1.4% (n = 400,000) | Potency, µM (doses to about 46.1 µM), hits mostly cytotoxic | KB-3-1 viability, CellTiter-Glo ATP luminescence, 72 h; further: nearly all actives have a fitted effect of over 60% in size
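Luminescent ATP read-out (CellTiter-Glo) measures survival of drug-naive KB-3-1 cells after 72 h compound exposure at 37 °C. Titration series was screened from lowest to highest concentration, with DMSO vehicle plates as background controls.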
HT1080NT lethal: kills 2HG-producing HT-1080-NT fibrosarcoma cells; HT-1080-NT fibrosarcoma viability, CellTiter-Glo ATP luminescence, 48 h; Potency, µM (highest dose often 46.1 µM), actives largely listed as cytotoxic; actives 1.6% (n = 360,000);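 further: NT is the 2HG producing partner of a matched IDH1 knockdown line; nearly all actives have a fitted effect of over 55% in size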
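Toxicity toward the 2HG-producing NT line was scored as %Activity, normalised to DMSO and no-cell wells, from CellTiter-Glo luminescence after 48 hours' treatment.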
KB-V1 MDR tox: kills drug-selected multidrug resistant KB-V1 cells; KB-V1 MDR cells viability, CellTiter-Glo, 72 h; Potency, µM (titrated, usually from 46.1 µM), hits mostly cytotoxic; actives 3.4% (n = 400,000); AID 1347076; further: nearly all actives have a fitted effect of over 60% in size
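Following 72 h at 37 degrees C with compound, KB-V1 cell viability was read by CellTiter-Glo luminescence, medium being phenol-red-free DMEM plus 10% FBS; concentration-response parameters came from normalized, curve-fitted qHTS data.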
Large screens that a line does not name were inactive. The call rests on the fitted dose curve; in most records, active means well fitted curve in the direction sought with a large enough effect; inconclusive means small, poorly fitted or top-dose-only effect, or another doubt; inactive means no such curve, though single readings can be large; an effect the other way counts as inactive or inconclusive.

CC1CCCC(NC(=O)c2cccc(S(=O)(=O)NCc3ccccc3)c2)C1C (stereo unspecified)	none
COc1ccc2c(c1)CCc1c(C(=O)N3CC4(C)CC3CC(C)(C)C4)noc1-2 (stereo unspecified)	HT1080 IDH1KD tx inconclusive, MCF10A rereplic inconclusive, HT1080NT lethal inconclusive
Cc1cc(C)c2nc(C(F)(F)F)nc(NCCCN3CCOCC3)c2c1	HT1080 IDH1KD tx 15.8µM, SW480 rerep inconclusive, MCF10A rereplic inconclusive, KB-3-1 tox inconclusive, HT1080NT lethal 17.8µM, KB-V1 MDR tox 3.66µM
CCC(C)c1ccc(NC(=O)c2cccnc2)cc1 (stereo unspecified)	HT1080 IDH1KD tx inconclusive, SW480 rerep inconclusive, KB-V1 MDR tox 21µM
CN1CCc2nc(NC(=O)COc3ccc4ccccc4c3)sc2C1	SW480 rerep inconclusive, MCF10A rereplic 13µM, KB-3-1 tox inconclusive, KB-V1 MDR tox inconclusive
Cc1ccc(NC(=O)c2c(N3CCCC3=O)c3cc(C)ccc3n2C)c(C)c1	none (no result: HT1080 IDH1KD tx, SW480 rerep, MCF10A rereplic, HT1080NT lethal)
Cc1ccc([N+](=O)[O-])c(OCCn2cnc3ccccc32)c1	KB-3-1 tox inconclusive, KB-V1 MDR tox 15µM
O=C(N/N=C/c1ccc([N+](=O)[O-])o1)c1cc(-c2cccc(Br)c2)nc2ccccc12	HT1080 IDH1KD tx inconclusive, KB-3-1 tox inconclusive, HT1080NT lethal inconclusive, KB-V1 MDR tox inconclusive
CN(C)CCN1C(=O)c2oc3ccc(Cl)cc3c(=O)c2C1c1cccc(Br)c1 (stereo unspecified)	none
CCOc1ccc(/C=N/Nc2cc(N3CCOCC3)ncn2)c(O)c1	HT1080 IDH1KD tx 2.31µM, KB-3-1 tox inconclusive, HT1080NT lethal inconclusive (no result: SW480 rerep, MCF10A rereplic)
CC(=O)NCCc1ccc(S(=O)(=O)N2CCN(c3nc(-c4ccccc4)c(C)s3)CC2)cc1	none
COc1ccc(OC)c(Nc2nc(N)nc(CCl)n2)c1	HT1080 IDH1KD tx 16.4µM, SW480 rerep 2.59µM, MCF10A rereplic 29.1µM, HT1080NT lethal inconclusive, KB-V1 MDR tox inconclusive
N#C/C(=C\c1c(N2CCCCC2)nc2ccccn2c1=O)C(=O)NCc1ccco1	KB-3-1 tox inconclusive, KB-V1 MDR tox 2.9µM
Cc1ccc(S(=O)(=O)c2ncccc2[N+](=O)[O-])cc1	HT1080 IDH1KD tx 23.1µM, SW480 rerep 11.6µM, MCF10A rereplic 5.8µM, KB-3-1 tox inconclusive, HT1080NT lethal 9.2µM, KB-V1 MDR tox inconclusive
O=C(NNC(=O)c1ccccn1)c1ccc(OC(F)F)cc1	HT1080 IDH1KD tx 21µM, SW480 rerep inconclusive, KB-3-1 tox inconclusive, HT1080NT lethal inconclusive, KB-V1 MDR tox inconclusive
Cc1ccc2nc(-c3ccc(NC(=O)COC(=O)c4cncc(Br)c4)cc3)sc2c1	SW480 rerep inconclusive
COc1ccc(/C=C/C(=O)N2CCN(c3ccccc3)CC2)cc1S(=O)(=O)N1CCOCC1	KB-V1 MDR tox 7.3µM
C[C@H](NC(=O)c1ccco1)C(=O)Nc1nc(-c2ccccn2)cs1	SW480 rerep inconclusive, KB-V1 MDR tox 4.1µM
NC(=O)c1nsc(C(=O)N(CC(=O)NC2CCCC2)c2ccc(F)c(Cl)c2)c1N	SW480 rerep inconclusive, MCF10A rereplic inconclusive
CCc1ccc(Nc2cc(C)nc3nc(Cc4ccc(Cl)cc4)nn23)cc1	KB-3-1 tox 21µM, KB-V1 MDR tox inconclusive (no result: HT1080 IDH1KD tx, SW480 rerep, MCF10A rereplic, HT1080NT lethal)
CCC(=O)Nc1c(C#N)c2nc3ccccc3nc2n1C1CCCCC1	SW480 rerep inconclusive, MCF10A rereplic inconclusive
O=C(c1ccccc1Cl)N1N=C(c2ccc(Br)cc2)CC1c1nc2ccccc2[nH]1 (stereo unspecified)	HT1080 IDH1KD tx inconclusive, SW480 rerep inconclusive, MCF10A rereplic inconclusive
Cn1cc(Cl)c(-c2nc3ccccc3[nH]2)n1	none
CCOC(=O)C(c1ccccc1)C(Nc1ccccc1)c1ccccn1 (stereo unspecified)	KB-V1 MDR tox inconclusive
Cc1ccc2sc(N(CCCN(C)C)C(=O)c3ccc(S(=O)(=O)N4CCCCCC4)cc3)nc2c1C	HT1080 IDH1KD tx inconclusive, MCF10A rereplic inconclusive, KB-3-1 tox inconclusive, HT1080NT lethal inconclusive
Clc1cccc(Nc2c3c(nc4ncnn24)CCC3)c1	HT1080 IDH1KD tx inconclusive, KB-V1 MDR tox inconclusive
